# Data: PMC11062922 (Nature Chemical Biology, 2023)
# Legend:
# PHKG2 = conditions: compound concentrations:3nM, 10nM, 30nM, 100nM, 300nM, 1000nM, 3000nM, 30000nM,R2:0.987331752692992,slope:1.79353666450797,EC50 Standard Error, by the legend:Standard error of the EC50 estimation as provided by the drc package.
# PLK4 = conditions: compound concentrations:3nM, 10nM, 30nM, 100nM, 300nM, 1000nM, 3000nM, 30000nM,R2:0.98129496676024397,slope:1.0145275307596699,EC50 Standard Error, by the legend:Standard error of the EC50 estimation as provided by the drc package.
# PRKD2 = conditions: compound concentrations:3nM, 10nM, 30nM, 100nM, 300nM, 1000nM, 3000nM, 30000nM,R2:0.99348954984815097,slope:2.8520769192550901,EC50 Standard Error, by the legend:Standard error of the EC50 estimation as provided by the drc package.
# PRKD3 = conditions: compound concentrations:3nM, 10nM, 30nM, 100nM, 300nM, 1000nM, 3000nM, 30000nM,R2:0.98624890214185301,slope:1.3007514421669799,EC50 Standard Error, by the legend:Standard error of the EC50 estimation as provided by the drc package.
# Q6ZSR9 = Q6ZSR9 (human, UniProt Q6ZSR9); conditions: compound concentrations:3nM, 10nM, 30nM, 100nM, 300nM, 1000nM, 3000nM, 30000nM,R2:0.98031780619019204,slope:1.5136598557560801,EC50 Standard Error, by the legend:Standard error of the EC50 estimation as provided by the drc package.
# Sequence of Q6ZSR9 (Q6ZSR9 whole entry, looked up): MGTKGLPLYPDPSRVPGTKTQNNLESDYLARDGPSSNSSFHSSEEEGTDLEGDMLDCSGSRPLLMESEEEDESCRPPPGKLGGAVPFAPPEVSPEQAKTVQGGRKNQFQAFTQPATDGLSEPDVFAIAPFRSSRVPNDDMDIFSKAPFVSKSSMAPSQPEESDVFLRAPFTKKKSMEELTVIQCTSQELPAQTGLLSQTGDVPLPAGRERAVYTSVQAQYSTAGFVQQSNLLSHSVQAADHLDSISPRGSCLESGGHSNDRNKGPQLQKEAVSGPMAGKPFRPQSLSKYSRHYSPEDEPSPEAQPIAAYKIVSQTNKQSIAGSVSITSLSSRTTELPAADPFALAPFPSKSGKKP
# RET = conditions: compound concentrations:3nM, 10nM, 30nM, 100nM, 300nM, 1000nM, 3000nM, 30000nM,R2:0.99332600963227702,slope:0.91132357301438205,EC50 Standard Error, by the legend:Standard error of the EC50 estimation as provided by the drc package.
# SIK2 = conditions: compound concentrations:3nM, 10nM, 30nM, 100nM, 300nM, 1000nM, 3000nM, 30000nM,R2:0.98900734002019797,slope:1.1146515084845601,EC50 Standard Error, by the legend:Standard error of the EC50 estimation as provided by the drc package.
# SLK = conditions: compound concentrations:3nM, 10nM, 30nM, 100nM, 300nM, 1000nM, 3000nM, 30000nM,R2:0.98664495046468503,slope:1.29889224696913,EC50 Standard Error, by the legend:Standard error of the EC50 estimation as provided by the drc package.
# STK10 = conditions: compound concentrations:3nM, 10nM, 30nM, 100nM, 300nM, 1000nM, 3000nM, 30000nM,R2:0.96114701391993196,slope:1.3567914051898999,EC50 Standard Error, by the legend:Standard error of the EC50 estimation as provided by the drc package.
# STK11 = conditions: compound concentrations:3nM, 10nM, 30nM, 100nM, 300nM, 1000nM, 3000nM, 30000nM,R2:0.98533886968205897,slope:6.0517648666997097,EC50 Standard Error, by the legend:Standard error of the EC50 estimation as provided by the drc package.
# STK26 = conditions: compound concentrations:3nM, 10nM, 30nM, 100nM, 300nM, 1000nM, 3000nM, 30000nM,R2:0.89438319987914305,slope:6.7801376871061398,EC50 Standard Error, by the legend:Standard error of the EC50 estimation as provided by the drc package.
# STK3 = conditions: compound concentrations:3nM, 10nM, 30nM, 100nM, 300nM, 1000nM, 3000nM, 30000nM,R2:0.98274097972393204,slope:1.3616846231778099,EC50 Standard Error, by the legend:Standard error of the EC50 estimation as provided by the drc package.
# STK4 = conditions: compound concentrations:3nM, 10nM, 30nM, 100nM, 300nM, 1000nM, 3000nM, 30000nM,R2:0.95767016983562303,slope:1.48085900140722,EC50 Standard Error, by the legend:Standard error of the EC50 estimation as provided by the drc package.
# TGFBR2 = conditions: compound concentrations:3nM, 10nM, 30nM, 100nM, 300nM, 1000nM, 3000nM, 30000nM,R2:0.91957544903751998,slope:0.85257672285703501,EC50 Standard Error, by the legend:Standard error of the EC50 estimation as provided by the drc package.
# HSP90B1 = system: HSP90B1; design: species or system human, MV4-11 + K-562 + COLO205 + SK-N-BE2 + OVCAR-8; conditions: read-out: apparent Kd; compound concentrations:100 nM and 1000 nM (sheet 'Samples'); n = 1
# CIT = system: CIT; design: species or system human, MV4-11 + K-562 + COLO205 + SK-N-BE2 + OVCAR-8; conditions: compound concentrations:0.3nM, 1nM, 3nM, 10nM, 30nM, 100nM, 300nM, 1000nM,R2:0.97918771846363795,slope:1.88206182244377,EC50 Standard Error, by the legend:Standard error of the EC50 estimation as provided by the drc package.
# MOB1A = system: MOB1A; design: species or system human, MV4-11 + K-562 + COLO205 + SK-N-BE2 + OVCAR-8; conditions: compound concentrations:0.3nM, 1nM, 3nM, 10nM, 30nM, 100nM, 300nM, 1000nM,R2:0.920591021551731,slope:1.01230388230399,EC50 Standard Error, by the legend:Standard error of the EC50 estimation as provided by the drc package.
# PKN2 = system: PKN2; design: species or system human, MV4-11 + K-562 + COLO205 + SK-N-BE2 + OVCAR-8; conditions: compound concentrations:0.3nM, 1nM, 3nM, 10nM, 30nM, 100nM, 300nM, 1000nM,R2:0.99284498309618197,slope:1.0925759067996901,EC50 Standard Error, by the legend:Standard error of the EC50 estimation as provided by the drc package.
# PRKACA = system: PRKACA; design: species or system human, MV4-11 + K-562 + COLO205 + SK-N-BE2 + OVCAR-8; conditions: compound concentrations:0.3nM, 1nM, 3nM, 10nM, 30nM, 100nM, 300nM, 1000nM,R2:0.96854382612038603,slope:0.55494475064464099,EC50 Standard Error, by the legend:Standard error of the EC50 estimation as provided by the drc package.
# PRKACB = system: PRKACB; design: species or system human, MV4-11 + K-562 + COLO205 + SK-N-BE2 + OVCAR-8; conditions: compound concentrations:0.3nM, 1nM, 3nM, 10nM, 30nM, 100nM, 300nM, 1000nM,R2:0.87991730549407599,slope:0.899687988537484,EC50 Standard Error, by the legend:Standard error of the EC50 estimation as provided by the drc package.
compound,measurement,setting,value
TAK659,EC50,PHKG2,201 nM
same,Kd,PHKG2; read-out: apparent Kd,201 nM
same,EC50,PLK4,148 nM
same,Kd,PLK4; read-out: apparent Kd,77.2 nM
same,EC50,PRKD2,1010 nM
same,Kd,PRKD2; read-out: apparent Kd,895 nM
same,EC50,PRKD3,1410 nM
same,Kd,PRKD3; read-out: apparent Kd,1180 nM
same,EC50,Q6ZSR9,566 nM
same,Kd,Q6ZSR9; read-out: apparent Kd,493 nM
same,EC50,RET,22.7 nM
same,Kd,RET; read-out: apparent Kd,12.1 nM
same,EC50,SIK2,260 nM
same,Kd,SIK2; read-out: apparent Kd,140 nM
same,EC50,SLK,516 nM
same,Kd,SLK; read-out: apparent Kd,516 nM
same,EC50,STK10,725 nM
same,Kd,STK10; read-out: apparent Kd,725 nM
same,EC50,STK11,1150 nM
same,Kd,STK11; read-out: apparent Kd,1150 nM
same,EC50,STK26,363 nM
same,Kd,STK26; read-out: apparent Kd,275 nM
same,EC50,STK3,742 nM
same,Kd,STK3; read-out: apparent Kd,683 nM
same,EC50,STK4,628 nM
same,Kd,STK4; read-out: apparent Kd,567 nM
same,EC50,TGFBR2,3720 nM
same,Kd,TGFBR2; read-out: apparent Kd,2960 nM
CCn1c(-c2nonc2N)nc2c(C#CC(C)(C)O)nc(OCCN)cc21.CCn1c(-c2nonc2N)nc2c(C#CC(C)(C)O)nc(OCCN)cc21.Cl.Cl [GSK902056A],potency estimated from few doses,HSP90B1,769 nM
same,EC50,CIT,279 nM
same,Kd,CIT; read-out: apparent Kd,279 nM
same,EC50,MOB1A,223 nM
same,Kd,MOB1A; read-out: apparent Kd,223 nM
same,EC50,PKN2,401 nM
same,Kd,PKN2; read-out: apparent Kd,401 nM
same,EC50,PRKACA,230 nM
same,Kd,PRKACA; read-out: apparent Kd,212 nM
same,EC50,PRKACB,145 nM
same,Kd,PRKACB; read-out: apparent Kd,145 nM
Cc1cccc(-c2nc(Nc3ccncc3)c3sccc3n2)n1 [GW869641X],potency estimated from few doses,HSP90B1,1250 nM
